# Among all 64,000 compounds or so, about 1,900 (3%) were called active. This excerpt belongs to a sample that is enriched for actives. Values without a mark were called inactive.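 Rule for the calls: active = fluorescence rise, raw or as B-score row- and column-corrected plate score, outside the 99.7% band of its plate's samples, either direction; inactive = the rest.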
# System: Muscarinic acetylcholine receptor M1
# Test: M1 muscarinic receptor agonists, primary screen, CHO-M1 cells, Fluo-4 calcium, agonist mode (AID 626)
# Details: Fluo-4 calcium fluorescence, at 10 µM, hits give high values
row,Structure (SMILES),B-score
1,Cc1nc2sc(C(c3ccco3)N3CCC4(CC3)OCCO4)c(O)n2n1 (stereo not given),-0.0511
2,O=C(Nc1ccncc1)c1cc2ccccc2o1,-0.306
3,CC(C)(C)Nc1c(N)c(=O)oc2ccccc12,0.371
4,O=C(Cn1cc(C(=O)c2cccs2)c2ccccc21)NCc1cccs1,5.61 (active)
5,O=C(COc1ccc(Cl)cc1)Nc1ccccc1CO,1.32
6,COC(=O)c1ccccc1NC(=O)CN(Cc1ccccc1)S(C)(=O)=O,0.117
7,CC(=O)N1CCN(C(=O)c2cccc(S(=O)(=O)Nc3ccc(C)cc3)c2)CC1,0.272
8,COC(=O)c1ccc(N(CC(=O)NC2CCCC2)C(=O)CNC(=O)c2ccco2)cc1,-0.016
9,O=S(=O)(Nc1ccccn1)c1ccc(Oc2ccccc2)cc1,-0.897
10,COc1ccc(N(CC(=O)NC(C)(C)C)C(=O)c2ccco2)cc1,3.36 (active)
11,Cc1nc2nc(CSc3nc4ccccc4s3)cc(=O)n2[nH]1,0.684
12,COCCCNC(=O)c1c(F)c(F)c(F)c(F)c1F,0.0183
13,COc1ccc(OC)c(S(=O)(=O)N(C)CC(=O)N2CCN(c3ccccc3)CC2)c1,0.148
14,Cc1ccc(C)n1C(Cc1ccccc1)C(=O)O (stereo not given),-0.967
15,CCn1c(Cc2ccccc2)nnc1SCc1nc2ccccc2c(=O)[nH]1,0.17
16,CCC(=O)N1c2ccc(S(=O)(=O)CCC(=O)N3CCN(c4ccccc4)CC3)cc2CC1C (stereo not given),-2.01
17,O=C(NCCN1C(=O)C2C3C=CC(C3)C2C1=O)Nc1ccccn1 (stereo not given),0.114
18,c1ccc(Cc2nn3c(Cn4cnc5ccccc54)nnc3s2)cc1,0.391
19,CCc1ccc(N(CC)c2ncnc3nc[nH]c23)cc1,0.205
20,Cn1c(=O)c2c(nc(SCC(=O)Nc3ccccc3N3CCCCC3)n2C)n(C)c1=O,6.49 (active)
21,COc1ccc(CC(=O)Nc2nc3n(n2)C(c2ccccc2)CC(=O)N3)cc1OC (stereo not given),1.86
22,COc1ccccc1N1CCN(C(=O)c2c(-c3c(Cl)cccc3Cl)noc2C)CC1,4.97 (active)
23,O=C(Nc1cccc(NC(=O)N2CCN(c3ccccc3)CC2)c1)N1CCN(c2ccccc2)CC1,5.66 (active)
24,NS(=O)(=O)c1ccc(NS(=O)(=O)/C=C/c2ccccc2)cc1,-0.0855
25,O=C(Nc1ccon1)c1cccc(Cl)c1,-0.792

row,Structure (SMILES),B-score
1,COc1ccccc1NC(=O)CSc1nnc(Cc2cccn2C)n1-c1ccc(F)cc1,-0.202
2,COc1cc(NS(=O)(=O)c2ccccc2)ccc1-n1nc(C)cc1C,-0.04
3,COCC(C)n1c(SCc2ccc(C(=O)OC)o2)nc2ccccc2c1=O (stereo not given),1.47
4,Nc1ccc(SCCN2C(=O)c3ccccc3C2=O)cc1,13.8 (active)
5,CCc1nc(N2CCN(c3nc(C)cc(C)n3)CC2)c2oc3ccccc3c2n1,0.00663
6,COC(=O)c1ccc(NC(=O)c2ccco2)cc1,-0.218
7,CCOc1ccc(NC(=O)N2CC=C(n3c(=O)[nH]c4ccccc43)CC2)cc1,3.49 (active)
8,CCOC(=O)Cn1c(=O)oc2cc(S(=O)(=O)N(C)Cc3ccco3)ccc21,-0.339
9,c1ccc(CSc2nnc(-c3ccco3)n2Cc2ccccc2)cc1,1.61
10,Cn1c(=O)c(=O)n(C)c2cc(S(=O)(=O)NCCc3ccccc3)ccc21,0.704
11,Cc1ccc2oc(=O)c3cnn(CC(=O)N4CCN(c5ccccn5)CC4)c3c2c1,7.39 (active)
12,Cc1cc(Nc2cccc(F)c2)n2ncnc2n1,1.22
13,CC1(C)CC(CCC(=O)Nc2ccccc2Cl)C(=O)O1 (stereo not given),0.285
14,CCOC(=O)C1=C(C)NC(=O)N(C(C)=O)C1c1ccc(Cl)cc1 (stereo not given),-0.0464
15,Cc1ccc(-c2csc3nnc(SCC(=O)NCc4ccco4)n23)cc1,0.495
16,O=C(COc1cccc(-n2cnnn2)c1)NCCC1=CCCCC1,-0.532
17,O=C(NCCc1ccc2c(c1)OCCO2)c1cc2ccccc2o1,5.92 (active)
18,CCCOC(=O)c1cc2ccccc2oc1=O,-0.13
19,CCOC(=O)c1sc(NC(=O)CSc2ncccn2)c(C#N)c1C,0.288
20,COc1c(F)c(F)c(-c2csc(N)n2)c(F)c1F,-0.0216
21,COc1ccc2oc(=O)c(C(=O)O)cc2c1,-0.167
22,CCOC(=O)c1c(C2CC2)csc1NC(=O)CSCc1c(C)noc1C,0.602
23,CCCS(=O)(=O)N1CCC(C(=O)NCCc2ccc(OC)c(OC)c2)CC1,-0.16
24,CCOC(=O)c1sc(NC(=O)CSc2nnc(-c3ccco3)o2)c(C(=O)OCC)c1C,-0.0997
25,COc1cc(-c2nc(-c3ccncc3)no2)cc(OC)c1OC,-0.116
